# Assay results as given in PubChem BioAssay AID1845224 (National Center for Advancing Translational Sciences (NCATS), 2023).
# Results filed as inconclusive are left out. A call without a number means that no potency is given here. Calls of active or inactive are those of the source. Calls follow the shape of the dose curve; as a rule, active = well fitted curve in the direction sought with a large enough effect; inconclusive = small, poorly fitted or top-dose-only effect, or another doubt; inactive = no such curve, though single readings can be large or run the other way.
# Tested on: NanoLuc luciferase (engineered Oplophorus gracilirostris luciferase)
# Experiment: Confirmatory Nanoluciferase (NLuc) qHTS assay for identification of artifact compounds.
# Settings: secreted NLuc in S16 cell medium, luminescence, 5 min; series mostly up to 39 µM
# Summary of the method: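 Conditioned medium from NLuc-expressing S16 cells (diluted 1:55) was incubated with compounds for 15 min at room temperature. Nano-Glo substrate (1:100) was then added, and luminescence was read after 5 min.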
row,Compound,Potency
1,CCCN(C(=O)Cc1c(C(=O)O)[nH]c2ccc(Cl)cc12)c1ccc(OCC)cc1,inactive
2,CCCCn1c(SCC(=O)Nc2ccc(F)cc2)nc2c(sc3ccccc32)c1=O,inactive
3,O=C(O)c1cc(F)c(S(=O)(=O)N2CCN(S(=O)(=O)c3ccc4c(c3)OCCO4)CC2)cc1F,inactive
4,CCOC(=O)c1ccc(N2C(=O)c3n[nH]c(-c4ccco4)c3C2c2ccc(F)cc2)cc1 (configuration not stated),inactive
5,Oc1ccc(CCc2c(F)cccc2F)c2cccnc12,inactive
6,Cc1ccc(NC(=O)Nc2nnc(SCC(=O)N3CCCCC3)s2)cc1,inactive
7,CC(=O)N1CCC(N(Cc2ccco2)C(=O)Nc2ccc(C)c(Cl)c2)CC1,inactive
8,O=c1c2ccccc2nc2sc(Nc3ccc(Br)cc3)nn12,inactive
9,Clc1ccc(CNc2cc(-c3ccc4c(c3)OCO4)ncn2)cc1,inactive
10,CCc1ccc2oc(C(=O)Nc3cc(Cl)ccc3OC)cc(=O)c2c1,inactive
11,CC1=CC23C(=O)C(C=C(CO)[C@@H](O)[C@]2(O)[C@H]1O)[C@H]1[C@@H](C[C@H]3C)C1(C)C (some centres not stated),inactive
12,CCOc1ccccc1NC(=O)Cn1c(=O)n(CCCC(=O)NCc2ccc(C)cc2)c(=O)c2ccccc21,inactive
13,O=C(Nc1ccc(Cl)c(Cl)c1)Nc1ncc(-c2ccncc2)s1,inactive
14,Oc1ccc(C2(c3ccc(O)cc3)CC3CC2C2CCCC32)cc1 (configuration not stated),inactive
15,O=S1(=O)N=C(Oc2ccc(-c3ccccc3)cc2)c2ccccc21,inactive
16,O=C(O)c1sc2c(c1-c1nc3ccccc3s1)CCNC2,inactive
17,COc1ccc(-c2c3c(=O)n(C)c(=O)n(C)c3c3n2-c2ccccc2NC3c2ccccc2OC)cc1 (configuration not stated),inactive
